Pf growth 96h: P. falciparum growth inhibition at 96 hour, primary screen for plastid delayed-death inhibitors; P. falciparum luciferase reporter growth, 96 h; 6.9% of 320,000 active; Potency, µM (highest dose often 28.7 µM), inactives show at the top dose activity change, negative = inhibition, most hits filed as inhibitors
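Two-generation exposure (96 h) targets delayed-death phenotype. Reporter parasites carrying integrated firefly luciferase, in red cells at 2% hematocrit and 0.05% parasitemia final, kept at 37 C, 5% CO2; luminescence loss indicates inhibition.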
Pf growth 48h: inhibits P. falciparum growth in the first generation, 48 h | P. falciparum luciferase growth in erythrocytes, 48 h | Potency, µM (top dose mostly 28.7 µM), inactives show at the highest dose activity change, negative = inhibition, most hits filed as inhibitors | 5.9% of 310,000 active
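Luminescence readout; reporter = integrated firefly luciferase in P. falciparum. RBC culture at 2% hematocrit, 0.1% parasitemia final, 37 C/5% CO2; decreased signal taken as growth inhibition.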
AmpC inh no detg: blocks E. coli AmpC beta-lactamase in detergent-free assay. P00811. AmpC nitrocefin hydrolysis, absorbance 480 nm, 0.0001% Triton. Potency, µM (top dose mostly 57.1 µM), for the others: top-dose activity change, negative = inhibition, most hits filed as inhibitors. 0.52% of 330,000 active. AID 485341;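 also: plate controls were no compound for no effect and no enzyme for full effect; nearly all actives have a fitted effect of over 20% in size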
Target sequence (P00811 whole entry, looked up): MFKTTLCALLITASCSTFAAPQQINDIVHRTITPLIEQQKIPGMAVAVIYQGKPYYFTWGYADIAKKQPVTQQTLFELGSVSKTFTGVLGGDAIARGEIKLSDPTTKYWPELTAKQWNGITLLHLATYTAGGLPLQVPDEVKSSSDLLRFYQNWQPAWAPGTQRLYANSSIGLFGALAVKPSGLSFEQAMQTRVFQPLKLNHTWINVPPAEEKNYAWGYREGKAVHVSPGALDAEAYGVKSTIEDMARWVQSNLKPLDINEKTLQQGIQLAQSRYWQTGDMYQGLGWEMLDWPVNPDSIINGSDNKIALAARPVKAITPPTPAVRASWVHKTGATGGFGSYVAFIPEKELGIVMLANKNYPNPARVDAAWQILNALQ
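20 mM phosphate pH 7.0 + 0.01% (detergent screen) or 0.0001% Triton X-100; 5.3 nM AmpC reagent; cpd preinc 15 min RT; nitrocefin (800 uM stock) to start; A480 q20 s × 4 min; Activity was normalised to no-enzyme and no-compound control wells.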
AMA1-RON2 inh: disrupts binding of P. falciparum AMA1 to RON2; AlphaScreen AMA1-biotinylated RON2 peptide binding; Potency, µM (highest dose often 58.2 µM), without a hit: at the top dose activity change, negative = inhibition, hits mostly inhibitors; 0.2% of 360,000 active;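 also: 0% = vehicle wells and -100% = peptide control; nearly all actives have a fitted effect of over 45% in size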
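AMA1 (3D7) with his tag at 25 nM final met compounds first, then biotinylated RON2 peptide at 25 nM; detection used donor plus acceptor beads, 10 µg/mL apiece, read by AlphaScreen after 30 min at room temperature.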
HCV inhibitor: inhibitors of hepatitis C virus infection; Huh7.5.1 HCVcc-Cre infection, luciferase reporter, 44 h; Potency, µM (doses to about 41.8 µM), for the others: at the top dose activity change, negative = inhibition, most hits filed as inhibitors; 3.4% of 340,000 active; AID 651820
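Reporter virus HCVcc-Cre (~0.5 moi) infects cells exposed to compound; seeding density 1,000 cells/well with 4 h settling beforehand. Luminescence, 15 sec read, taken 44 h post-infection following a 15 min RT substrate incubation.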
AmpC detergent: inhibitors of E. coli AmpC beta-lactamase with detergent; Potency, µM (top dose mostly 114 µM), inactives show at the highest dose activity change, negative = inhibition, hits mostly inhibitors; AmpC hydrolysis of nitrocefin, absorbance 480 nm, 0.01% Triton; 0.041% of 370,000 active; P00811;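 also: 0% = no-compound wells and -100% = no-enzyme wells; nearly all actives have a fitted effect of over 25% in size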
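AmpC (5.3 nM in the dispensed reagent) in 20 mM phosphate pH 7.0 with 0.01% (detergent screen) or 0.0001% Triton X-100 was preincubated with compounds for 15 min at room temperature. Nitrocefin was then added from an 800 uM solution, and hydrolysis was followed at 480 nm.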
An asterisk follows results filed as active; ? = inconclusive; . = no result shown; [ ] = another dose, or the depositor's remark. Compounds with a hit are over-represented: about 11% of the library has one in this group of screens. Calls follow the shape of the dose curve; as a rule, active = well fitted curve in the direction sought with a large enough effect; inconclusive = small, poorly fitted or top-dose-only effect, or another doubt; inactive = no such curve, though single readings can be large; an effect the other way counts as inactive or inconclusive. Unless noted, % is scaled to controls: 0 for no effect and ±100 for the full control effect; potency is read from the fitted curve at half-maximal effect.

SMILES | Pf growth 96h | Pf growth 48h | AmpC inh no detg | AMA1-RON2 inh | HCV inhibitor | AmpC detergent
Cc1cccc(CN2CCCC(C(=O)c3ccc(C(F)(F)F)cc3)C2)n1 (stereo not drawn) | 12µM* | 2.3µM* | 98% | ? | ? | -3%
Cc1ccc(C)c(S(=O)(=O)N2CCCCC2CCNC(=O)C(=O)NCc2ccccc2)c1 (stereo not drawn) | ? | ? | -8% | -5% | 22µM* | -5%
C[N+](C)(C)CC(=O)Nc1ccc(Cl)cc1C(=O)c1ccccc1 | 20% | 12µM* | 3% | -3% | 8% | 1%
CC(=O)CCC1CC(c2ccc(Cl)cc2)=NO1 (stereo not drawn) | 127% | 134% | -15% | 10% | 2.8µM* | -6%
CCc1ccc2[nH]cc(S(=O)(=O)c3ccc(C(C)C)cc3)c(=O)c2c1 | . | . | . | . | . | -1%
Cc1cc(C)c(S(=O)(=O)N2CCCCC2)c(C)c1N(C)S(=O)(=O)c1ccc(Cl)cc1 | ? | 9.3µM* | -28% | -11% | ? | -9%
COc1cc(S(=O)(=O)n2nnc3ccccc32)c(OC)cc1Cl | 9.3µM* | 0% | -10% | -13% | -2% | -3%
CSc1ccccc1NC(=O)c1cc(CC(C)C)on1 | 23% | 116% | 10µM* | 37% | 14% | 4%
Cc1ccc(S(=O)(=O)N2c3ccccc3CC2C)cc1 (stereo not drawn) | 7% | -15% | -27% | 5% | -29% | -10%
Cc1ccc(-c2cc(-c3ccc(C)cc3)[n+](-c3ccccc3)c(-c3ccc(C)cc3)c2)cc1 | 0.29µM* | 0.29µM* | 50% | -2% | 25µM* | 1%
CCOC(=O)/C(C#N)=C/c1cc(C)n(-c2ccccc2)c1C | -25% | . | -14% | -9% | 32µM* | -15%
COCCCNC(=O)CCn1c(=O)c2ccccc2n(CC(=O)Nc2c(C)cc(C)cc2C)c1=O | . | . | . | . | . | 31%
Cc1cc(Cl)c2oc(C(=O)N(C)CCCCN3CCOCC3)c(C)c2c1 | ? | -13% | 158% | 10% | ? | 0%
Cc1ccc(N2C(=O)CSC2c2cccs2)cc1 (stereo not drawn) | 0.17µM* | 0% | -11% | -6% | -2% | ?
COc1ccc(NC(=O)[C@H]2O[C@@H]3OC(C)(C)O[C@@H]3[C@H]3OC(C)(C)O[C@H]32)c(OC)c1 | . | . | . | . | . | 23%
CCN(CC)c1ccc(N=Cc2c(C)[nH]c3ccccc23)cc1 | 4.7µM* | 1.9µM* | -38% | -13%[2.32 µM] | ? | -6%
O=C(CSc1nc(-c2ccco2)cc(C(F)(F)F)n1)Nc1ccc(C(=O)N2CCOCC2)cc1 | -13% | ? | 105% | 3% | 10µM* | -10%
O=C(c1ccccc1)N1CCCC(c2nc3c(nnn3Cc3ccc(F)cc3F)c(=O)[nH]2)C1 (stereo not drawn) | . | . | . | . | . | 19%
CCN(c1ccccc1)S(=O)(=O)c1ccc(Cl)c(NC(=O)CN2C(=O)NC3(CCCC3)C2=O)c1 | -23% | ? | -20% | -7% | ? | -6%
CCCCCc1cc(=O)oc2c(C(CCN3CCCC(C)C3)c3ccc4c(c3)OCO4)c(OC)cc(OC)c12 (stereo not drawn) | 4.1µM* | 7.4µM* | 70% | -23% | ? | -5%
Cc1ccc(Cn2c(=O)c3ccccc3n3c(-c4cccc(O)c4)nnc23)cc1 | . | . | . | . | . | 24%
CC(=O)c1ccc(N2CCN(C(=O)Nc3ccc(C(C)C)cc3)CC2)cc1 | 1% | ? | -25% | 2% | 3.2µM* | 1%
COc1ccc(C(CNC(=O)c2ccc(C)cc2)N2CCOCC2)cc1 (stereo not drawn) | . | . | . | . | . | 10%
CC(=O)Nc1nonc1-c1nnc(SCc2ccccc2F)n1C | . | . | . | . | . | 0%
Cc1ccnc2c1ccc1ccccc12 | -24% | 11% | -18% | 25% | 15% | -2%

Source: PubChem BioAssay (National Center for Advancing Translational Sciences (NCATS))
